Source: PubChem BioAssay (Broad Institute)
An excerpt weighted towards active compounds, which were near 3.3% of everything screened.
INS-1E GSIS act = GLuc luminescence reporter in INS-1E cells, primary screen for activators of glucose-dependent secretion of insulin; INS-1E GLuc reporter insulin secretion, 2-3 h; activation, % at 16.6 µM; hit rate 0.61% among 370,000;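 active means lowest replicate activation of at least 40%, so every replicate reaches that level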
SIRT5 inh = SIRT5 desuccinylase inhibitors, primary screen, biochemical, fluorescence imaging, single point, set 5; Purified SirT5, succinyl-peptide AMC, trypsin-coupled fluorescence; inhibition, % at 15 µM; hit rate 1.1% among 330,000; in the data active means inhibition above about 15%
ERAP1 HTS inh = human ERAP1 aminopeptidase inhibitors, primary screen, biochemical, single point, plate reader; Endoplasmic reticulum aminopeptidase 1 (Homo sapiens), Q9NZ08; recombinant ERAP1, Leu-AMC fluorescence, 60 min; inhibition, % at 10.7 µM; hit rate 0.15% among 340,000; AID 652197, 2013;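 active means mean replicate inhibition of at least 30%, or all replicates individually reaching that 30% level; inactive means mean below 30% and not every replicate reaching it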
Target sequence (Q9NZ08 whole entry, looked up): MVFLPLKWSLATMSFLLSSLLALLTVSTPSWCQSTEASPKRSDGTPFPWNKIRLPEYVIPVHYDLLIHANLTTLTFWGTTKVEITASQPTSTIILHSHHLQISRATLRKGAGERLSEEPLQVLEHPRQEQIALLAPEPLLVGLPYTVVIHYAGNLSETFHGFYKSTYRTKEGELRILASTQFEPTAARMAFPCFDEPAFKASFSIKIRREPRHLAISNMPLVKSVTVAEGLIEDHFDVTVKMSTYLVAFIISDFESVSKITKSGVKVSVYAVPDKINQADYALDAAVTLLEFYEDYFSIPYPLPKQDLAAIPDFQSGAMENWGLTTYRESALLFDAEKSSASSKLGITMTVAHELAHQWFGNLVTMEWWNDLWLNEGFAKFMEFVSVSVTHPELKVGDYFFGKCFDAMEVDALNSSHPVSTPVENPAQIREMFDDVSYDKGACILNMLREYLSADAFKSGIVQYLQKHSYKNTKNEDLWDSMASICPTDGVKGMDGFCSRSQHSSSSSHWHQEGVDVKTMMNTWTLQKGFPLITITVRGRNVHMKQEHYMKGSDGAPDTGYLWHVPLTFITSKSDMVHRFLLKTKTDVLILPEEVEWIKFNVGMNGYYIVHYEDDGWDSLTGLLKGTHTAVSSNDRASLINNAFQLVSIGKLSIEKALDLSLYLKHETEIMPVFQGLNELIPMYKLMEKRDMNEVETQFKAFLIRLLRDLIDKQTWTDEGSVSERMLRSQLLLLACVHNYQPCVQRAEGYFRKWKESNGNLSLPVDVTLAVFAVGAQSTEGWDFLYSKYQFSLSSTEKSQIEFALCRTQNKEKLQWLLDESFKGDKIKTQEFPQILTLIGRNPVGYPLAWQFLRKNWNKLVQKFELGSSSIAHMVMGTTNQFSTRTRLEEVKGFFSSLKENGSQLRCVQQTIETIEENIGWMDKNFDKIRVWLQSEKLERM
Casp6 inh = human caspase-6 inhibitors, primary screen, biochemical, VEID-R110 fluorescence, single point, set 2. P55212. purified caspase-6, Z-VEID-R110 cleavage fluorescence. inhibition, % at 12.5 µM. hit rate 0.53% among 350,000;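 active means mean inhibition across replicates at least about 35%, with every replicate also reaching that limit, limit read from the data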
FGF22 binding = binders of human FGF22 protein, primary screen, FGF22 synaptogenesis inhibitor project, biophysical, thermal shift, single point | hit rate 1.5% among 340,000 | AID 651658, 2012 | recombinant FGF22 thermal shift, SYPRO orange fluorescence; percent of sucrose octasulfate shift, DMSO zero | Fibroblast growth factor 22 (Homo sapiens), Q9HCT0 | activity (Tm shift, normalised), % at 9.99 µM;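 active means mean Tm shift, scaled 0 neutral to 100 positive control, at about 1.3% or above, every replicate too, limit read from the data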
Of the large screens only hits and unclear results are named; the others gave an inactive call; ! = not confirmed by another sample.

O=C(NC1CCCCC1)N1CC(=O)N2[C@@H](CO)[C@@H](c3ccc(-c4ccccc4)cc3)[C@@H]2C1	none (no result: FGF22 binding)
CN(C)c1ccc(C=c2c3ccccc3n3c2cc(-c2ccccc2)[n+]3C)cc1	none (no result: INS-1E GSIS act, SIRT5 inh)
CC1NC(=S)N(C2CCCCC2)C1=O (stereo unspecified)	FGF22 binding 43.2
O=C(Cc1ccccn1)NCC[C@@H]1CC[C@@H](NC(=O)c2ccccc2F)[C@H](CO)O1	Casp6 inh 35.1
C[C@H](CO)N1C[C@H](C)[C@@H](CN(C)Cc2ccc(Cl)c(Cl)c2)Oc2c(NC(=O)c3ccc(-c4nccs4)cc3)cccc2C1=O	SIRT5 inh 19
COc1ccc(NC(=O)c2csc(C)c2)cc1OC	INS-1E GSIS act 56.7
Cc1noc(C)c1NC(=O)Nc1ccc2c(c1)C(=O)N([C@H](C)CO)C[C@H](C)[C@H](CN(C)Cc1ccc(C(=O)Nc3ccccc3N)cc1)O2	none (no result: SIRT5 inh)
O=C(Nc1ccsc1C(=O)O)c1cccc(Oc2ccccc2)c1	none
COCC(=O)Nc1ccc2c(c1)[C@@H]1C[C@@H](CC(=O)NC3CCCC3)O[C@@H](CO)[C@@H]1O2	none
O=C(C(=O)N1CCOCC1)c1c[nH]c2ccccc12	FGF22 binding 43
CC[C@]12CCCN3CCc4c(n(c5ccccc45)[C@](O)(C(=O)OC)C1)[C@@H]32	none
Cc1noc(C)c1S(=O)(=O)N(C)C[C@@H]1OCCCC[C@@H](C)Oc2ccc(NC(=O)Nc3cccc4ccccc34)cc2C(=O)N([C@H](C)CO)C[C@@H]1C	SIRT5 inh 20.5
O=C(C[C@@H]1CC[C@@H]2[C@H](COC[C@@H](O)CN2C(=O)Cc2ccccc2)O1)NC1CCCC1	none
CN(C(=O)CSc1nc2ccccc2o1)C1CCS(=O)(=O)C1 (stereo unspecified)	SIRT5 inh 16
O=C(C[C@H]1C[C@H]2c3cc(NC(=O)Nc4ccc(F)cc4)ccc3O[C@H]2[C@@H](CO)O1)NC1CCCC1	none
COc1ccc(-c2csc(N(CCCN(C)C)C(=O)c3ccc(C)cc3)n2)cc1	none
CS(=O)(=O)N1CC2(C1)[C@H](c1ccccc1)[C@H](CO)N2C(=O)C1CCC1	none
Cc1ccc(/C=C2/SC(=S)N(CCC(=O)N3CCN(C)CC3)C2=O)cc1	none
COC(=O)CN1C(=O)N/C(=C/c2ccc(OC)cc2)C1=O	FGF22 binding 43.3
O=C(O)C[C@@H]1CC[C@@H](NC(=O)c2ccccc2F)[C@H](CO)O1	none
CCCNC(=O)N1C[C@H](C)[C@H](OC)CN(C)C(=O)c2cc(NC(=O)CCC)ccc2OC[C@@H]1C	none (no result: SIRT5 inh, ERAP1 HTS inh, Casp6 inh, FGF22 binding)
CCCn1c(SCC(=O)Nc2cc(Cl)ccc2Cl)n[nH]c1=O	FGF22 binding 43.1 (no result: INS-1E GSIS act)
Cn1c(CN2CCCC2)c(C#N)c2ccccc21	FGF22 binding 43
C[C@@H]1CN([C@H](C)CO)C(=O)c2cc(C#C[C@@H](C)O)cnc2O[C@@H]1CN(C)C(=O)CC1CC1	none
CCC(=O)Nc1ccc2c(c1)OC[C@@H](C)N(C(=O)c1cnccn1)C[C@@H](C)[C@@H](OC)CN(C)C2=O	none (no result: FGF22 binding)
Cc1cccc(Nc2nc(N)c(C#N)c(CC#N)c2C#N)c1	INS-1E GSIS act 84 (no result: SIRT5 inh, ERAP1 HTS inh, Casp6 inh, FGF22 binding)
CN1C(=O)c2cc(NS(C)(=O)=O)ccc2OC[C@H]2O[C@@H](CC(=O)Nc3cccc(F)c3)CC[C@@H]21	none (no result: SIRT5 inh, ERAP1 HTS inh, Casp6 inh)
COc1ccc(/C=C(\NC(=O)c2ccccc2)C(=O)OCC2CCCN3CCCCC23)cc1OC (stereo unspecified)	FGF22 binding 44
Fc1ccccc1COc1ccc2ccccc2c1CNc1nn[nH]n1	FGF22 binding 43
Cc1ccc(S(=O)(=O)Nc2ccc3c(c2)C(=O)N([C@H](C)CO)C[C@H](C)[C@@H](CN(C)Cc2ccc(C(F)(F)F)cc2)OCCCC[C@H](C)O3)cc1	SIRT5 inh 21
CCOC(=O)C1(CCOc2ccccc2)CCN(CCCn2cccn2)CC1	FGF22 binding 42.9
Cc1ccccc1C(=O)NCC(=O)OC(C)C(=O)Nc1ccnn1C(C)C (stereo unspecified)	none
COc1ccc(-n2c(=S)[nH]c3cc(C(=O)Nc4ccc(OC)c(OC)c4)ccc3c2=O)cc1	INS-1E GSIS act 75.5 (no result: SIRT5 inh, ERAP1 HTS inh, Casp6 inh, FGF22 binding)
CCCNC(=O)C[C@@H]1CC[C@@H]2[C@H](COc3ccc(NC(=O)C4CCCC4)cc3C(=O)N2C)O1	none
CCC(=O)N1[C@@H]2c3ccc(/C=C/c4ccccc4)c(=O)n3C[C@H]1[C@H](CO)[C@H]2C(=O)N(C)C	ERAP1 HTS inh 38
CC(Cc1c[nH]c2ccccc12)C(=O)O (stereo unspecified)	Casp6 inh 38 (no result: INS-1E GSIS act)
Cc1n[nH]c(C)c1CCCCOc1ccccc1	FGF22 binding 43.9
CN1c2ccc(Br)cc2[C@H]2[C@H](CCN2C(=O)C2CCC2)[C@H]1CO	none (no result: FGF22 binding)
CC1(C(=O)NCC2CC2)C=CC2(CCCCC2)N1C(=O)c1ccccc1 (stereo unspecified)	none (no result: FGF22 binding)
CC(C)CNC(=S)Nc1ccc(Oc2ccccc2)cc1	INS-1E GSIS act 85
COc1cccc(N2CC(C(=O)Nc3nnc(SCC(=O)N4CCCC4)s3)CC2=O)c1 (stereo unspecified)	SIRT5 inh 17.0
COC(=O)C1CN(C(=O)COc2ccc(C)cc2)c2ccccc2O1 (stereo unspecified)	SIRT5 inh 35
CC1(C)Cc2c(cnn2-c2ccccc2)C(NC(=O)CCCN2CCCCC2=O)C1 (stereo unspecified)	none
CCOc1cc(/C=C2\C(=N)N3N=C(S(C)(=O)=O)SC3=NC2=O)ccc1OCCOc1cccc(OC)c1	SIRT5 inh 17, Casp6 inh 45
CC(C)C(C)NC(=O)COc1ccc([N+](=O)[O-])cc1Cl (stereo unspecified)	none
CC(C)(C)OC(=O)N(CCc1ccccc1)Cc1ccc(OCc2cccc(NC(=O)C3CCC3)c2)cc1	none (no result: SIRT5 inh, ERAP1 HTS inh)
O=C(CSc1nnc2n1CCCCC2)NCc1ccccc1	FGF22 binding 43.0 (no result: INS-1E GSIS act, SIRT5 inh)
CCN(CC1COc2ccccc2O1)C(=S)Nc1ccc(F)cc1 (stereo unspecified)	FGF22 binding 44
O=C(O)/C=C/C(=O)N1Cc2cc3ccccc3nc2C1	Casp6 inh 54
CCN(CC)CCCN1C(=O)CSC1c1ccc([N+](=O)[O-])cc1 (stereo unspecified)	FGF22 binding 43.4
CC(=O)Nc1cccc(NC(=O)CSc2nnc(NC(=O)c3ccco3)s2)c1	FGF22 binding 1.5
